RECQ1 helicase – RECQ1 (human) helicase inhibition | AID 2549 | Potency, µM (top dose mostly 57.3 µM), without a hit: at the top dose activity, negative = inhibition, usual class: inhibitors | 0.54% of 240,000 active | RECQ1 DNA unwinding, red fluorescence kinetic read | P46063;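 also: plate controls were vehicle for no effect and no enzyme for full effect; nearly all actives have a fitted effect of over 30% in size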
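50 nM RECQ1T1 preincubated 15 min with compound in Tris pH 8.0 buffer with MgCl2, DTT, Tween-20 and 2.5 ug/ml poly(dI-dC); started with 200 nM TAMRA/BHQ-2 forked duplex and 2 mM ATP. Unwinding read as fluorescence (525/598 nm), two reads 2 h apart.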
BLM inh – Bloom syndrome helicase (human) inhibition; Potency, µM (titrated, usually from 56.1 µM), for the others: top-dose activity change, negative = inhibition, actives largely listed as inhibitors; 0.2% of 350,000 active; P54132; recombinant BLM DNA unwinding, fluorescence dequenching; AID 2528;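 also: plate controls were vehicle for no effect and no enzyme for full effect; nearly all actives have a fitted effect of over 35% in size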
L3MBTL1 inh-1 – blocks human L3MBTL1; Q9Y468; 0.66% of 230,000 active; Potency, µM (series often up to 57.1 µM), inactives show at the highest dose activity, negative = inhibition, actives largely listed as inhibitors; AlphaScreen L3MBTL1–H3K9me1 peptide binding; AID 485360; also: % is scaled to controls: 0 for no effect and ±100 for the full control effect; nearly all actives have a fitted effect of over 60% in size
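Read-out is AlphaScreen signal from streptavidin donor and nickel chelate acceptor beads (10 ug/mL final each) bridging L3MBTL1 (50 nM) and biotinylated K9-monomethylated H3(1-15) peptide (75 nM), after 30 min compound exposure at room temperature.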
APE1 inh – APE1 (human) endonuclease inhibition. recombinant APE1, TAMRA/BHQ-2 abasic DNA cleavage fluorescence. Potency, µM (highest dose often 65.8 µM), for inactives: top-dose activity change, negative = inhibition, usual class: inhibitors. 0.35% of 350,000 active. AID 2517;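 also: plate controls were vehicle for no effect and reference inhibitor for full effect; nearly all actives have a fitted effect of over 55% in size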
Target sequence (P27695 whole entry, looked up): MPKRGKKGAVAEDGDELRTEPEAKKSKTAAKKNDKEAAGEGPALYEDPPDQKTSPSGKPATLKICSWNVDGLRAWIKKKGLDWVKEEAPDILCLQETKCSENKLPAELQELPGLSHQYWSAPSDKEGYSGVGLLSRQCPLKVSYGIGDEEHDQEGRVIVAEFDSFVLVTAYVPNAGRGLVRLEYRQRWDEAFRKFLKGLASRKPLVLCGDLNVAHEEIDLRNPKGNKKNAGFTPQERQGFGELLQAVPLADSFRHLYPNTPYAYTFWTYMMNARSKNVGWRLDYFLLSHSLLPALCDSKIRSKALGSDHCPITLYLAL
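Incision of a quenched TAMRA/BHQ-2 THF abasic-site duplex (50 nM) by 0.75 nM APE1, after 15 min compound preincubation, measured as fluorescence increase over three 60 s reads. Values normalized to buffer, DMSO and NSC13755 control wells.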
JMJD2E inh – JMJD2E (human) inhibition; JMJD2E catalytic domain, FDH-coupled NADH fluorescence (FDH is formaldehyde dehydrogenase); 1.6% of 230,000 active; AID 2147; Potency, µM (titrated, usually from 57.1 µM), inactives show top-dose activity change, negative = inhibition, hits mostly inhibitors; B2RXH2; active = well fitted inhibition curve with a large enough effect, not every such curve was filed as active; inconclusive = small, poorly fitted or top-dose-only effect, or another doubt; inactive = no such curve, though single readings can be large or run the other way;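 also: 0% = wells with enzyme and -100% = buffer wells without enzyme; nearly all actives have a fitted effect of over 50% in size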
Target sequence (B2RXH2 1-337 limits assumed): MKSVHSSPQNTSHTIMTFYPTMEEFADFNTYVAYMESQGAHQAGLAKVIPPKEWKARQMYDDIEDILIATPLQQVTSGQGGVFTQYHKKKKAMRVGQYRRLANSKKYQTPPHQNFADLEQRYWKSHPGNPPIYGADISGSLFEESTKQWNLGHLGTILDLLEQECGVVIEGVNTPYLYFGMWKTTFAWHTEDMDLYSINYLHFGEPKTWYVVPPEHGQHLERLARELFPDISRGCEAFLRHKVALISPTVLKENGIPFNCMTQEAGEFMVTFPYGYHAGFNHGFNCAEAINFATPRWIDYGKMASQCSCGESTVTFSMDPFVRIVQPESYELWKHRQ
L3MBTL1 inh-2 – blocks human L3MBTL1 methyl-lysine binding; shares compounds with L3MBTL1 inh-1; L3MBTL1 methyl-lysine binding inhibition, biochemical qHTS; Potency, µM, most hits filed as inhibitors; 91% of 500 active; AID 540279; also: nearly all actives have a fitted effect of over 70% in size
AlphaScreen ctr2 – counter-screen for L3MBTL1 inhibitors: AlphaScreen signal interference; Potency, µM (top dose mostly 57.1 µM), for inactives: at the highest dose activity change, negative = inhibition, hits mostly inhibitors; shares compounds with L3MBTL1 inh-1; 500 tested, under 10 active; AlphaScreen counterscreen, signal inhibition; also: 0% is about no effect
* = called active by the depositor. The entries come from a sample that favours hits as a whole. Unless noted, calls follow the shape of the dose curve; as a rule, active = well fitted curve in the direction sought with a large enough effect; inconclusive = small, poorly fitted or top-dose-only effect, or another doubt; inactive = no such curve, though single readings can be large; an effect the other way counts as inactive or inconclusive. Potency is read from the fitted curve at half-maximal effect.

How did CC(=O)Nc1ccc2nc3c(=O)n(C)c(=O)n(C)c3nc2c1 do in these assays?
RECQ1 helicase: -2%; BLM inh: -25%; L3MBTL1 inh-1: 25µM*; APE1 inh: -10%; JMJD2E inh: inconclusive; L3MBTL1 inh-2: 24*; AlphaScreen ctr2: 5%

How did CCCn1ccc2c(OCC(=O)Nc3cc(C)ccc3C)cccc2c1=O do in these assays?
BLM inh: 0%

What do the screens show for `Cc1ccc(NS(=O)(=O)c2ccccc2F)cc1S(=O)(=O)N1CCCCCC1`?
L3MBTL1 inh-1: 3%; APE1 inh: -5%

How did O=C(O)CCCCCn1c(SCC(=O)c2ccc(O)c(O)c2)nc2ccsc2c1=O do in these assays?
RECQ1 helicase: -20%; BLM inh: 2%; L3MBTL1 inh-1: 32µM*; APE1 inh: inconclusive; JMJD2E inh: 10µM*; L3MBTL1 inh-2: 3*; AlphaScreen ctr2: -1%

Results for Cc1cc(C)c2nc(N3C(=O)C(O)=C(C(=O)c4ccco4)C3c3cccc(O)c3)sc2c1 (centres undefined) ?
L3MBTL1 inh-1: 32µM*; APE1 inh: -17%; L3MBTL1 inh-2: 24*; AlphaScreen ctr2: 0%

How did Oc1c(Cl)cc(CN2CCOCC2)c2cccnc12 do in these assays?
L3MBTL1 inh-1: inconclusive; APE1 inh: 24%

How did S=C1SCN(Cc2ccccn2)CN1Cc1ccco1 do in these assays?
RECQ1 helicase: inactive; BLM inh: -8%; L3MBTL1 inh-1: 28µM*; APE1 inh: 1%; JMJD2E inh: -12%; L3MBTL1 inh-2: 27*; AlphaScreen ctr2: 4%

Results for CCOc1ccc2noc3c2c1C(=O)c1ccccc1-3 ?
RECQ1 helicase: inactive; BLM inh: -6%; L3MBTL1 inh-1: -12%; APE1 inh: -4%; JMJD2E inh: inconclusive

What do the screens show for `COc1cccc(COC(=O)C2CCN(C(=O)c3ccc(F)cc3)CC2)c1OC`?
L3MBTL1 inh-1: 1%; APE1 inh: -4%

How did O=C1C2Sc3[nH]c(=O)sc3C(c3ccccc3)C2C(=O)N1c1ccc(Cl)cc1 (centres undefined) do in these assays?
RECQ1 helicase: -6%; BLM inh: -4%; L3MBTL1 inh-1: -9%; APE1 inh: -6%; JMJD2E inh: 6%

How did Cc1ccc(C(=O)OCC(=O)c2ccc(CC(=O)N3CCOCC3)s2)cc1C do in these assays?
L3MBTL1 inh-1: inconclusive; APE1 inh: -16%

What do the screens show for `O=C1NC(=Nc2ccc(Cl)cc2)/C(=C/c2ccco2)S1`?
RECQ1 helicase: -13%; BLM inh: 11µM*; L3MBTL1 inh-1: 25µM*; APE1 inh: inconclusive; JMJD2E inh: inconclusive; L3MBTL1 inh-2: 8.4*; AlphaScreen ctr2: 5%

What do the screens show for `Cc1ccc(/C=C2\SC(=S)N(C3CCS(=O)(=O)C3)C2=O)o1` (centres undefined)?
RECQ1 helicase: -6%; BLM inh: -6%; L3MBTL1 inh-1: 25µM*; APE1 inh: 4%; JMJD2E inh: -29%; L3MBTL1 inh-2: 21*; AlphaScreen ctr2: -4%

Results for O=C(C1CCC1)N1CCc2cc(S(=O)(=O)NC3CCCC3)ccc21 ?
RECQ1 helicase: -6%; BLM inh: -4%; L3MBTL1 inh-1: 1%; APE1 inh: 10%; JMJD2E inh: 4%

Results for COc1ccc(CNC(=O)c2cnc(C)cn2)cc1 ?
RECQ1 helicase: -2%; BLM inh: 4%; L3MBTL1 inh-1: 22µM*; APE1 inh: -3%; JMJD2E inh: -4%; L3MBTL1 inh-2: 17*; AlphaScreen ctr2: 13%

Results for Cc1ccc(C(=O)OCC(=O)c2ccc(CC(=O)N3CCOCC3)s2)c(C)c1 ?
L3MBTL1 inh-1: 20µM*; APE1 inh: inconclusive; L3MBTL1 inh-2: 3*; AlphaScreen ctr2: 8%

What do the screens show for `COc1ccc(C2CC(=O)Nc3ccccc3S2(=O)=O)cc1OC` (centres undefined)?
RECQ1 helicase: -15%; BLM inh: 2%; L3MBTL1 inh-1: 11µM*; APE1 inh: inconclusive; JMJD2E inh: inconclusive; L3MBTL1 inh-2: inconclusive; AlphaScreen ctr2: 1%

Results for O=C(C1=C(O)C(=O)N(c2nc3ccc(Cl)cc3s2)C1c1ccco1)c1ccco1 (centres undefined) ?
L3MBTL1 inh-1: 20µM*; APE1 inh: -13%; L3MBTL1 inh-2: 6*; AlphaScreen ctr2: -4%

What do the screens show for `CCSCCOC(=O)C1=C(C)N(C)C(=O)NC1c1cc(OC)ccc1OC` (centres undefined)?
RECQ1 helicase: -2%; BLM inh: 0%; L3MBTL1 inh-1: -4%; APE1 inh: 1%; JMJD2E inh: 7%

Results for COC(=O)c1cccc(CSc2nnc(-c3ccco3)n2-c2ccccc2)c1 ?
RECQ1 helicase: 1%; BLM inh: 0%; APE1 inh: 3%; JMJD2E inh: 2%

How did CCn1c2ccccc2c2cc(N=C3SC(CC(=O)Nc4ccccc4OC)C(=O)N3CCOC)ccc21 (centres undefined) do in these assays?
RECQ1 helicase: -9%; BLM inh: -5%; L3MBTL1 inh-1: 28µM*; APE1 inh: -11%; JMJD2E inh: 2%; L3MBTL1 inh-2: 7.5*; AlphaScreen ctr2: inconclusive

How did COCO/C=C(\NC(C)=O)c1ccccc1 do in these assays?
L3MBTL1 inh-1: -3%; APE1 inh: 5%

What do the screens show for `O=C(Nc1ccc(F)cc1F)c1noc2c1CCC2`?
RECQ1 helicase: -10%; BLM inh: -17%; L3MBTL1 inh-1: 32µM*; APE1 inh: inconclusive; JMJD2E inh: 3%; L3MBTL1 inh-2: 6.7*; AlphaScreen ctr2: 6%

Results for O=C(O)c1ccc2c3c(cccc13)C(=O)N(c1ccccc1)C2=O ?
RECQ1 helicase: inconclusive; BLM inh: -13%; L3MBTL1 inh-1: 13µM*; APE1 inh: inconclusive; JMJD2E inh: inconclusive; L3MBTL1 inh-2: 2.7*; AlphaScreen ctr2: 4%

What do the screens show for `Cc1ccc(NC(=O)/C(=C\c2ccc([N+](=O)[O-])cc2)NC(=O)c2ccccc2)cc1`?
RECQ1 helicase: 12%; BLM inh: -4%; L3MBTL1 inh-1: 2%; APE1 inh: 14%; JMJD2E inh: -1%

What do the screens show for `Cc1ccc2nc(-c3ccc(O)c(O)c3)cn2c1`?
BLM inh: -20%; L3MBTL1 inh-1: 32µM*; APE1 inh: inconclusive; L3MBTL1 inh-2: 5.3*; AlphaScreen ctr2: -1%

What do the screens show for `O=C(NC1=NCCS1)C1CCN(S(=O)(=O)c2cc([N+](=O)[O-])ccc2Cl)CC1`?
L3MBTL1 inh-1: -94%; APE1 inh: inconclusive

Assay outcomes: PubChem, National Center for Advancing Translational Sciences (NCATS)
